In PubChem BioAssay:
Values without a mark were called inactive. For part of these data: Entries with a potency or affinity are not part of this list. Active and inactive are the calls of the source. Unless noted, the rule behind the calls is not given here.

Experiments:
[1] = antimalarial activity against Dd2 strain (AID 2302;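 active = growth inhibition above 50% at the single 2 µM test dose, taken to imply half-maximal potency below 2 µM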;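 note: 0% = DMSO untreated growth and 100% = chloroquine plus artemisinin killed control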); conditions: P. falciparum Dd2 in RBCs, LDH growth readout, 72 h; at 2 µM; stronger effect = higher value
[2] = HepG2 cytotoxicity, primary screen, cytotoxicity control for P. falciparum antimalarial project, cell-based, ATP luminescence (AID 2303;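 active = inhibition above 50%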;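 note: 0% = DMSO wells and 100% = digitonin-killed cells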); conditions: HepG2 viability, 24-48 h, at 10 µM, stronger effect = higher value
[3] = biological target: L-lactate dehydrogenase (Plasmodium falciparum (isolate CDC / Honduras)) (UniProt Q27743); test: PfLDH activity inhibition – cell lysate, 3D7 strain, counter-screen for P. falciparum growth inhibition project (AID 2304);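 note: 0% = vehicle and 100% = reference inhibitor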; conditions: P. falciparum 3D7 crude extract, LDH APAD/NBT absorbance; at 2 µM; stronger effect = higher value
[4] = inhibition of 3D7 malaria parasite growth – strain 3D7 (AID 2306);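 note: 0% = DMSO wells and 100% = chloroquine plus artemisinin control wells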; conditions: P. falciparum 3D7 erythrocytic growth, LDH absorbance, 72 h; at 2 µM; stronger effect = higher value
[5] = biological target: Calcium-dependent protein kinase 1 (Plasmodium falciparum (isolate 3D7)) (UniProt P62344); test: PfCDPK1 kinase inhibitors, biochemical, TCAMS library (AID 1159585; cut-off not given, nearly all actives have IC50 up to about 0.98 µM;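 note: inhibitors leave more ATP so luminescence rises with inhibition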); conditions: recombinant PfCDPK1, Kinase-Glo ATP depletion luminescence
[6] = biological target: Plasmodium falciparum protein kinase 6 (PK6, PF3D7_1337100) (UniProt Q8IDW1); test: PfPK6 kinase inhibitors, biochemical, TCAMS library (AID 1159586); conditions: recombinant PfPK6, Kinase-Glo ATP depletion luminescence
[7] = biological target: Protein kinase 7 (PK7), Plasmodium falciparum 3D7 (PF3D7_0213400) (UniProt Q7YTF7); test: inhibition of Plasmodium PK7 catalytic activity – biochemical, TCAMS antimalarial set, Kinase-Glo luminescence (AID 1159587); conditions: recombinant PfPK7, Kinase-Glo ATP depletion luminescence
[8] = biological target: Calcium-dependent protein kinase 4 (Plasmodium falciparum (isolate 3D7)) (UniProt Q8IBS5); test: PfCDPK4 kinase inhibitors, biochemical, TCAMS library (AID 1159588; cut-off not given, nearly all actives have IC50 up to about 0.91 µM); conditions: recombinant PfCDPK4, Kinase-Glo ATP depletion luminescence
Sequence of Calcium-dependent protein kinase 4 (Plasmodium falciparum (isolate 3D7)) (Q8IBS5 whole entry, looked up): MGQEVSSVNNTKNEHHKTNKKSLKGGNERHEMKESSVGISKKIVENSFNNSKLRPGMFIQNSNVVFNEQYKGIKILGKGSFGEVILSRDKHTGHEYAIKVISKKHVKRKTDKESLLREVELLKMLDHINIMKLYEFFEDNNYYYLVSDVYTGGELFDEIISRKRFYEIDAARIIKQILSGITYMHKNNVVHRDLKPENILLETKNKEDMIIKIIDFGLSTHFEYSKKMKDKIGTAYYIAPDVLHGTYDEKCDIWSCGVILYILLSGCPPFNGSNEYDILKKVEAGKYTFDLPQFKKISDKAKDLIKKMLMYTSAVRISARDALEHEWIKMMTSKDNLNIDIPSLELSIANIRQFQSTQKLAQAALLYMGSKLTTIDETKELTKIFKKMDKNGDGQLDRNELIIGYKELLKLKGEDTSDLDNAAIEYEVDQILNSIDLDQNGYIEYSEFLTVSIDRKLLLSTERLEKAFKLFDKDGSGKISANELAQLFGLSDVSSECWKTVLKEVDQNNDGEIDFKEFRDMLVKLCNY

Sequence of L-lactate dehydrogenase (Plasmodium falciparum (isolate CDC / Honduras)) (Q27743 whole entry, looked up): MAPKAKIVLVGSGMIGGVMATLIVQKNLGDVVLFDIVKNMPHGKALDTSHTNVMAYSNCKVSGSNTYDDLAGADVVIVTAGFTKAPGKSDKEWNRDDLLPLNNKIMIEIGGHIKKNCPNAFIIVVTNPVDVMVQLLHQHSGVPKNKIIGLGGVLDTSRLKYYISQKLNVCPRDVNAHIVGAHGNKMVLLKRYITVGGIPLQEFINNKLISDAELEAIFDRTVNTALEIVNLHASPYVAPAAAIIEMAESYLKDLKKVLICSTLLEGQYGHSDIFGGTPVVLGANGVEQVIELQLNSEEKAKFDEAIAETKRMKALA
Sequence of Protein kinase 7 (PK7), Plasmodium falciparum 3D7 (PF3D7_0213400) (Q7YTF7 1-343): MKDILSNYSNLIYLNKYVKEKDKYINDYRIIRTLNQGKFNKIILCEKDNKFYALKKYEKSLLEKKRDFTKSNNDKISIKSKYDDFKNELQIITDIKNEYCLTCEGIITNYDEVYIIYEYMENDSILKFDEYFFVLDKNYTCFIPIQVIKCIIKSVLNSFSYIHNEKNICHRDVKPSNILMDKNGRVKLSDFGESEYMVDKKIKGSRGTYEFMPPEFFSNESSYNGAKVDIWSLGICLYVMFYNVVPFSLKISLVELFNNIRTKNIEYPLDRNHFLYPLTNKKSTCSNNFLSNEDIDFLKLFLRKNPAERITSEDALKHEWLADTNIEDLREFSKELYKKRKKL
Sequence of Plasmodium falciparum protein kinase 6 (PK6, PF3D7_1337100) (Q8IDW1 1-305): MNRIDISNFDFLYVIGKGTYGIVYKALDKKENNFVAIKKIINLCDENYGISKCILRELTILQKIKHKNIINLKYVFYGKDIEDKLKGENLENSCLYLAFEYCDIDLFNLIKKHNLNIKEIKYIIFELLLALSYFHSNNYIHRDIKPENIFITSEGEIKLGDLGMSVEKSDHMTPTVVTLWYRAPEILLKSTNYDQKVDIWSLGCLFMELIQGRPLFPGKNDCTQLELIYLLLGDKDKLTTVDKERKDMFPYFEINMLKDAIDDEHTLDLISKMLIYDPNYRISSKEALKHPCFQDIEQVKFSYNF
Sequence of Calcium-dependent protein kinase 1 (Plasmodium falciparum (isolate 3D7)) (P62344 whole entry, looked up): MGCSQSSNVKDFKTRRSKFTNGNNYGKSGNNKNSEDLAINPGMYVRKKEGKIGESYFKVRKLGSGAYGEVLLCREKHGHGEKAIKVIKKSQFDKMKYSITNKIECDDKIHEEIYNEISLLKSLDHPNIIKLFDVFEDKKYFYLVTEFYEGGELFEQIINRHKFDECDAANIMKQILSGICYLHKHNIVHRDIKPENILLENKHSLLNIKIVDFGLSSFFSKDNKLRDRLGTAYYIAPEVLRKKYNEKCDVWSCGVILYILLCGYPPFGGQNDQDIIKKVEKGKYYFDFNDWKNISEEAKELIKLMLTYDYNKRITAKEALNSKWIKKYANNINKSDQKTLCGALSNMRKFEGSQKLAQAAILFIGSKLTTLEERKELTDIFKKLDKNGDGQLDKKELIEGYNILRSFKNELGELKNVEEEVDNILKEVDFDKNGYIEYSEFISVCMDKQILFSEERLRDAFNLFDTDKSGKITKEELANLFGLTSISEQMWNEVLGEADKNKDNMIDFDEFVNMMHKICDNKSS

Row | Compound | growth inhibition [1] | inhibition [2] | inhibition [3] [%] | growth inhibition [4] | outcome [5] | outcome [6] | outcome [7] | outcome [8]
1 | CCOC(=O)NOC(C(=O)O)c1ccccc1 (stereo not drawn) | 17% | 4% | -1 | 99% (active) | inactive | inactive | inactive | inactive
2 | CN1CCCc2ccc(NC(=O)Nc3ccc(-c4ccccc4)cc3)cc2C1 | 47% | 23% | 0 | 97% (active) | inactive | inactive | inactive | inactive
3 | Cc1cc(-c2cccc(CNC3CCN(C)CC3)c2)ccc1S(=O)(=O)NCCN1CCCC1 | 0% | 18% | 0 | 100% (active) | inactive | inactive | inactive | inactive
4 | O=C(C=Cc1ccc(Br)cc1)N1CCC(CCN2CCC(c3c[nH]c4ccccc34)CC2)CC1 | 24% | 47% | 2 | 98% (active) | inactive | inactive | inactive | inactive
5 | CC1(C)N=C(N)NC(Nc2ccc(F)c(F)c2)=N1 | 1% | 59% (active) | -10 | 91% (active) | inactive | inactive | inactive | inactive
6 | Cc1nc(-c2cccc(NC(C)C(=O)Nc3cc(C(F)(F)F)ccc3N3CCOCC3)c2)cs1 (stereo not drawn) | 97% (active) | 3% | -2 | 82% (active) | inactive | inactive | inactive | inactive
7 | CC(C)C1C(O)=C(c2ccc3ccccc3c2)C(=O)N1Cc1cccc(F)c1 (stereo not drawn) | 82% (active) | 3% | 3 | 97% (active) | inactive | inactive | inactive | inactive
8 | CC1(C)N=C(N)N=C(N)N1OCC1COc2ccccc2O1 (stereo not drawn) | 66% (active) | 56% (active) | -1 | 96% (active) | inactive | inactive | inactive | inactive
9 | O=C(Nc1cccc(OCc2ccccc2)c1)c1ccc(CN2CCC(Cc3ccccc3)CC2)cc1 | 27% | 41% | 3 | 100% (active) | inactive | inactive | inactive | inactive
10 | COc1ccc(C2CC(c3cccs3)=NN2C(=O)CNc2ccccc2F)cc1OC (stereo not drawn) | 45% | 11% | 2 | 87% (active) | inactive | inactive | inactive | inactive
11 | O=C(NCc1ccccc1)c1ccc(C(=O)NCC2CNCCO2)cc1 (stereo not drawn) | -1% | 4% | -4 | 92% (active) | inactive | inactive | inactive | inactive
12 | O=C(Cc1cccc(Cl)c1)Nc1cccc(-c2c[nH]c3nc(Nc4cccc(O)c4)ncc23)c1 | 74% (active) | 23% | 3 | 100% (active) | inactive | inactive | inactive | inactive
13 | O=C(Nc1ccc(N2CCCN(Cc3cccc(F)c3)CC2)cc1)c1ccc(F)cc1 | 95% (active) | 0% | 3 | 96% (active) | inactive | inactive | inactive | inactive
14 | Cc1nnsc1C(=O)Nc1ccc(-c2ccc(-c3nc4ccccc4[nH]3)s2)cc1 | 38% | 49% | 4 | 92% (active) | inactive | inactive | inactive | inactive
15 | CC(C)C(=O)ONC1=NC(C)(C)N(OCCCOc2cc(Cl)c(Cl)cc2Cl)C(N)=N1 | 96% (active) | 64% (active) | -4 | 95% (active) | inactive | inactive | inactive | inactive
16 | Cc1ccc(Nc2nccc(Nc3ccc4c(C)[nH]nc4c3)n2)cc1F | 1% | 6% | 4 | 95% (active) | inactive | inactive | inactive | inactive
17 | COc1cc(C(=O)NCCCN2CCN(c3cc(Cl)ccc3OC)CC2)ccc1-c1nc2cc(Cl)c(Cl)cc2[nH]1 | 99% (active) | 12% | -3 | 102% (active) | inactive | inactive | inactive | inactive
18 | CN1N=C2c3ccccc3CCC2C1c1ccc(C#N)cc1 (stereo not drawn) | 85% (active) | -9% | 2 | 95% (active) | inactive | inactive | inactive | inactive
19 | COc1cc(NC(=O)/C=C/c2ccccc2OC(F)(F)F)cc(OCCN2CCN(CCN3CCOCC3)CC2)c1 | 25% | 20% | -1 | 98% (active) | inactive | inactive | inactive | inactive
20 | CN(C(=O)c1snnc1-c1ccccc1)C1CCN(CCCCCNC(=O)/C=C/c2ccc(Cl)c(Cl)c2)CC1 | 58% (active) | 44% | 4 | 96% (active) | inactive | inactive | inactive | inactive
21 | COc1ccc2nccc(N(C)CC3(O)CCC(NCc4cc5c(cn4)OCCO5)CC3)c2n1 (stereo not drawn) | 14% | 1% | -2 | 99% (active) | inactive | inactive | inactive | inactive
